HT1080-NT tox = kills 2HG-producing HT-1080-NT fibrosarcoma cells; HT-1080-NT fibrosarcoma viability, CellTiter-Glo ATP luminescence, 48 h; Potency, µM (doses to about 46.1 µM), for inactives: at the top dose activity, negative = less viability, actives largely listed as cytotoxic; hit rate 1.6% among 360,000;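 note: NT is the 2HG producing partner of a matched IDH1 knockdown line; potency is the fitted concentration of half-maximal effect; 0% = DMSO-treated cells and -100% = media-only wells without cells; nearly all actives have a fitted effect of over 55% in size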
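HT-1080-NT; 750 cells/well; 5% FBS RPMI; 48 h compound, 37 degrees C; CellTiter-Glo luminescence; curve fitting and curve-class assignment.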
DT40 TDP1 no CPT = qHTS for Inhibitors of human tyrosyl-DNA phosphodiesterase 1 (TDP1): qHTS in cells in absence of CPT; Potency, µM (titrated, usually from 46.2 µM), for inactives: at the top dose activity change, negative = growth inhibition, most hits filed as inhibitors; DT40 Tdp1-/- hTDP1 cells, no CPT, ATP luminescence, 48 h; AID 686978, 2013; hit rate 15% among 420,000; note: potency is the fitted concentration of half-maximal effect; nearly all actives have a fitted effect of over 55% in size
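Seeded 400 DT40-hTDP1 cells/well (vehicle DMSO, no 20 nM CPT); pinned compounds; ≥48 hr at 37 °C; CellTiter-Glo luminescence as viability measure.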
HT1080 IDH1KD tx = toxicity to HT-1080 IDH1 knockdown cells (counter line); hit rate 2% among 360,000; AID 686971; Potency, µM (doses to about 46.1 µM), without a hit: at the top dose activity, negative = toxicity, actives largely listed as cytotoxic; HT-1080 IDH1 knockdown viability, ATP luminescence, 48 h;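 note: potency is the fitted concentration of half-maximal effect; 0% = DMSO wells and -100% = cell-free medium wells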
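Viability of IDH1-knockdown HT-1080 fibrosarcoma cells was assessed by CellTiter-Glo after 48 h at 37 °C with titrated compound; concentration-effect curves were classified by fit quality and response size.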
TDP1 cell CPT = growth inhibition of DT40 Tdp1-/-;hTDP1 cells with camptothecin (screen for TDP1 inhibitors); chicken DT40 Tdp1-/-;hTDP1 cells + 20 nM CPT, ATP luminescence, 48 h; Potency, µM (highest dose often 46.2 µM), for the others: at the highest dose activity change, negative = growth inhibition, most hits filed as inhibitors; hit rate 12% among 420,000; AID 686979; note: potency is the fitted concentration of half-maximal effect; nearly all actives have a fitted effect of over 55% in size
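Chicken DT40 Tdp1-/- cells complemented with human TDP1, 400 cells/well, exposed to compounds plus 20 nM camptothecin for at least 48 h at 37 C; viability read as ATP content by CellTiter-Glo luminescence.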
IL-1B inflam inh = blocks inflammasome-driven IL-1 beta release; THP-1 LPS/ATP IL-1B secretion, AlphaLISA, 16 h; active compounds read low; AID 743279; hit rate 4.7% among 360,000; activity change, % at 57.5 µM; in the data active = activity change below about -50%; inconclusive = mostly about -30% to -49%
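Secreted IL-1B measured by AlphaLISA bead assay after 16 h compound exposure of THP-1 cells; compounds (final up to 57.5 uM) added 1 h before LPS (250 ng/mL) and ATP (1.25 mM) stimulation; lower signal means less secretion.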
* = called active by the depositor; ? = inconclusive; . = no result shown; [ ] = remark or other dose. Shown are actives, neighbours in structure and some others; about 19% of the full set was active somewhere. Unless noted, calls come from the whole dose curve; as a rule, active = well fitted curve in the direction sought with a large enough effect; inconclusive = small, poorly fitted or top-dose-only effect, or another doubt; inactive = no such curve, though single readings can be large; an effect the other way counts as inactive or inconclusive. Unless noted, % is set by controls: 0 for no effect and ±100 for the full control effect.

SMILES	HT1080-NT tox	DT40 TDP1 no CPT	HT1080 IDH1KD tx	TDP1 cell CPT	IL-1B inflam inh
Cc1cc(Nc2ccc(Cl)cc2)nc(NCc2ccccc2)n1	?	8.2µM*	?	7.3µM*	?
CCOc1ccc(CNC(=O)c2ccc3c(c2)N(Cc2ccccc2)CCS3)cc1	.	13µM*	.	?	.
CCc1nn(C(C)C(=O)NC2CCCCCC2)c(=O)c2cc3occc3n12 (stereo not drawn)	15%	-17%	23%	-22%	52
CN1CCN(C(=O)CCn2c(=S)[nH]c3ccccc3c2=O)CC1	5%	12%	1%	4%	-12
COc1ccc(NC(=O)CCc2nc(-c3ccccc3F)no2)cc1	-6%	2.6µM*	-18%	?	6
Cc1ccn2c(CC(C)(C)C)c(-c3ccc(F)cc3)nc2c1	10%	21µM*	6%	21µM*	11
CCOC(=O)c1c(C)[nH]c(C)c1S(=O)(=O)N(C)CC(=O)Nc1ccc(OC)cc1	.	-15%	.	-34%	.
N#CCCn1cc(/C=C2\NC(=S)N(c3ccccc3)C2=O)c(-c2ccc(-c3ccccc3)cc2)n1	-13%	8.2µM*	-19%	6.5µM*	-8
CN(C)c1ccc(NC2=C(Cl)C(=O)c3ccccc3C2=O)cc1	3.3µM*	12µM*	2.3µM*	21µM*	-100*
COC(=O)CNC(c1ccccc1)c1cc(Br)ccc1NC(=O)CCN1CCOCC1 (stereo not drawn)	-22%	1.6µM*	?	2.6µM*	-55*
COc1cc2cnc(-c3ccccc3)cc2cc1OC	-13%	?	-10%	18µM*	-20
CCOc1ccccc1C(=O)NCC(=O)OCC(=O)c1c(N)n(C)c(=O)n(C)c1=O	4%	-1%	9%	-6%	11
Cc1c(C(=O)N2CCCCC2)sc2ncnc(NCCN(C)C)c12	.	2%	.	17%	.
O=C(CC1Sc2ccccc2NC1=O)Nc1cccnc1 (stereo not drawn)	4%	-1%	9%	25%	19
Cc1c(Cl)cccc1NS(=O)(=O)c1ccccc1	-6%	-5%	?	-28%	-10
CCOc1ccc(OCCOCCn2c(-c3ccc(Cl)cc3)nc3ccccc3c2=O)cc1	.	?	.	-4%	.
Cn1c(-c2ccc(F)cc2)cc2onc(-c3c(F)cccc3Cl)c2c1=O	6%	?	4%	13µM*	-17
Cc1ccc(-c2onc(C)c2C)cc1S(=O)(=O)N1CCc2ccccc21	.	23µM*	.	13µM*	.
CCCCCCCCN1C(=O)[C@H](CC(=O)NCc2ccc(OC)c(OC)c2)C[C@@]2(C(=O)OCC)CCCC=C12	?	?	?	?	-77*
CC(C)CCNc1ncnc2c1cnn2Cc1ccccc1Cl	-17%	?	-10%	29µM*	-15
Cc1ccc(NC(=O)c2cc(-c3ccc4c(c3)OCO4)on2)cc1	-12%	?	-7%	?	11
CC(C)NC(=O)c1ccccc1NC(=O)Cc1ccc([N+](=O)[O-])cc1	-1%	1%	0%	8%	20
O=C(CSc1nc(Nc2ccccc2)nc(N2CCOCC2)n1)Nc1cccc([N+](=O)[O-])c1	-11%	?	-7%	?	?
Cc1ccc(C)c(Cn2c(SCC(=O)NCc3ccccc3)nc3ccccc32)c1	.	18µM*	.	?	.
O=C(CSc1nc2ccccc2s1)Nc1ccc(Cl)c(S(=O)(=O)N2CCOCC2)c1	-16%	?	-2%	23µM*	29
SMILES	HT1080-NT tox	DT40 TDP1 no CPT	HT1080 IDH1KD tx	TDP1 cell CPT	IL-1B inflam inh
O=C(Nc1ccc(C(F)(F)F)cc1[N+](=O)[O-])O[C@H]1[C@H](Cc2ccccc2)NS(=O)(=O)[C@H]2C[C@@H]3C=C[C@]12O3	-9%	16µM*	-20%	21µM*	-50*
O=C(O)Cn1c2c(c3ccccc31)CSc1ccc(Cl)cc1-2	8%	-7%	1%	-13%	26
COc1ccc(Cn2c(CCC(=O)Nc3cc(OC)c(OC)c(OC)c3)nc3cccnc32)cc1	.	?	.	16µM*	.
Fc1ccc(-c2nc3ccc(Br)cn3c2Cc2cccc(Cl)c2)cc1	-29%	?	?	?	-8
CSCC[C@H](NS(=O)(=O)c1ccc(C)cc1)C(=O)N1CCC(C(=O)N[C@@H](Cc2ccc(O)cc2)C(=O)O)CC1	3%	2%	-1%	-5%	1
CCCNC(=O)C[C@@H]1C[C@@H]2c3cc(NS(=O)(=O)c4ccc(OC)cc4)ccc3O[C@@H]2[C@@H](CO)O1	-6%	?	-9%	?	?
CC(C)(C)NC(=O)C(c1ccc(-c2ccccc2)cc1)N(C[C@H]1CC[C@@H]([C@@H]2CC[C@H](CO)O2)O1)C(=O)c1cccc(Cl)c1 (stereo partly drawn)	-2%	?	-24%	?	-65*
CN(C)c1ccc(/C=C/c2ccnc3ccc4ccccc4c23)cc1	.	0.13µM*	.	0.14µM*	.
c1ccc(-c2nnc3sc(-c4cc5ccccc5o4)nn23)cc1	18%	?	?	16µM*	-29
CC1=C(C)CC2(SC1)C(=O)N(c1ccccc1)N=C2N (stereo not drawn)	-13%	21µM*	-7%	7.3µM*	-8
CCOc1ccccc1C(=O)NCC(=O)NCCc1ccc(S(N)(=O)=O)cc1	9%	-21%	12%	2%	12
COc1ccc(N2CCN(c3oc(Cc4ccccc4)nc3C#N)CC2)cc1	-4%	13µM*	?	?	-7
O=C(Cn1c(=O)n(Cc2ccc3c(c2)OCO3)c(=O)c2oc3ccccc3c21)Nc1ccccc1F	.	-16%	.	-21%	.
Cc1ccc(CNC(=O)c2ccc(N3CCC4(CC3)CC(c3ccccc3)=NO4)c(NC(=O)c3c(Cl)cccc3Cl)c2)cc1	0%	-17%	7%	-1%	-6
Cc1ccc(S(=O)(=O)CC(=O)Nc2ccc(Cl)cn2)cc1	0%	-26%	-4%	7%	26
CC(C)(C)c1ccc(-c2nc(NCc3cccnc3)c3ccccc3n2)cc1	2%	?	-17%	?	-65*
CC(=O)Nc1ccc(N2CCC(C)CC2)c([N+](=O)[O-])c1	?	-18%	-12%	-14%	-18
CCOc1ccc(N(CC(=O)NCCSCc2ccccc2)S(C)(=O)=O)cc1	-5%	5.8µM*	-3%	1.8µM*	12
Cc1cc(Oc2ccccc2F)nc(NCc2ccccc2)n1	-6%	?	-18%	?	-1
COc1ccc(OC)c(C2C(C(C)=O)=C(O)C(=O)N2Cc2cccnc2)c1 (stereo not drawn)	3%	-1%	4%	2%	21
CN1CC(=O)NC1=NC(=O)C12CC3CC(CC(C3)C1)C2	-17%	18µM*	-19%	?	5

Bioassay records (PubChem BioAssay)
